Measured values taken from PubChem BioAssay (EPA / NIEHS).
Inconclusive results are not listed. The source made the active and inactive calls. The calls were made as follows: active = hit-call score of the fitted dose curve at least 0.9, where 1 is the maximum; inconclusive = response in the unintended direction; inactive = score below 0.9.

Columns and labels:
[1] = ACEA_ER_AUC_viability: ACEA Biosciences xCELLigence Real-Time Cell Analysis on Estrogen Receptor Agonism for Viability (AID 2283782);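 also: hit means loss of impedance signal meaning reduced cell growth or viability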
Procedure, shortened: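 T-47D human breast cells in phenol red-free RPMI1640 with 10% charcoal-stripped FBS were dosed with an 8-point 1:4 dilution series from 100 uM top final concentration, in duplicate. Impedance-based growth was followed for 80 h; AUC analysed versus DMSO.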

[2] = ACEA_AR_antagonist_AUC_viability: ACEA Biosciences xCELLigence Real-Time Cell Analysis on Androgen Receptor Antagonism for Viability (AID 2283776);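 also: 22Rv1 human prostate cancer cells growing on impedance electrode plates; hits lower the growth signal relative to DMSO meaning cytotoxicity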
Procedure, shortened: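 Real-time electrical impedance tracks 22Rv1 proliferation after continuous compound exposure (top 100 uM final, 1:4 steps, 8 concentrations). The 80 h area-under-curve serves as the cytotoxicity readout relative to DMSO.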

[3] = ACEA_AR_agonist_AUC_viability: ACEA Biosciences xCELLigence Real-Time Cell Analysis on Androgen Receptor Agonism for Viability (AID 2283775);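 as to AC50: viability read 80 hours after compound addition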
Procedure, shortened: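 Real-time impedance tracking of 22Rv1 growth, readings every 5 min for 5 h then hourly; area-under-curve viability endpoint at 80 hours, relative to DMSO. Compounds at eight concentrations, 1:4 steps, top 100 uM, n = 2.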

[4] = biological target: AR (gene 367) (UniProt P10275); test: ACEA_AR_antagonist_80hr: ACEA Biosciences xCELLigence Real-Time Cell Analysis on Androgen Receptor Antagonism for Proliferation (AID 2283787);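 also: hits lower the impedance growth signal relative to DMSO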
Procedure, shortened: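 Impedance readout (RT-CES), 80 h post-dose; loss-of-signal vs DMSO baseline. 22Rv1 cells in assay medium. Compounds: 8-pt 1:4 series, max 100 uM final, up to 0.5% DMSO; n = 2.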

[5] = biological target: AR (gene 367) (UniProt P10275); test: ACEA_AR_agonist_80hr: ACEA Biosciences xCELLigence Real-Time Cell Analysis on Androgen Receptor Agonism for Proliferation (AID 2283783);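 also: hits increase impedance growth signal above DMSO baseline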
Procedure, shortened: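 22Rv1 human prostate cancer cells were seeded after preconditioning in assay medium and monitored overnight, then dosed in an eight-point 1:4 dilution series from 100 uM (≤0.5% DMSO). Impedance-based growth was read at 80 h, gain-of-signal versus DMSO.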

AR (gene 367), sequence (P10275 whole entry, looked up): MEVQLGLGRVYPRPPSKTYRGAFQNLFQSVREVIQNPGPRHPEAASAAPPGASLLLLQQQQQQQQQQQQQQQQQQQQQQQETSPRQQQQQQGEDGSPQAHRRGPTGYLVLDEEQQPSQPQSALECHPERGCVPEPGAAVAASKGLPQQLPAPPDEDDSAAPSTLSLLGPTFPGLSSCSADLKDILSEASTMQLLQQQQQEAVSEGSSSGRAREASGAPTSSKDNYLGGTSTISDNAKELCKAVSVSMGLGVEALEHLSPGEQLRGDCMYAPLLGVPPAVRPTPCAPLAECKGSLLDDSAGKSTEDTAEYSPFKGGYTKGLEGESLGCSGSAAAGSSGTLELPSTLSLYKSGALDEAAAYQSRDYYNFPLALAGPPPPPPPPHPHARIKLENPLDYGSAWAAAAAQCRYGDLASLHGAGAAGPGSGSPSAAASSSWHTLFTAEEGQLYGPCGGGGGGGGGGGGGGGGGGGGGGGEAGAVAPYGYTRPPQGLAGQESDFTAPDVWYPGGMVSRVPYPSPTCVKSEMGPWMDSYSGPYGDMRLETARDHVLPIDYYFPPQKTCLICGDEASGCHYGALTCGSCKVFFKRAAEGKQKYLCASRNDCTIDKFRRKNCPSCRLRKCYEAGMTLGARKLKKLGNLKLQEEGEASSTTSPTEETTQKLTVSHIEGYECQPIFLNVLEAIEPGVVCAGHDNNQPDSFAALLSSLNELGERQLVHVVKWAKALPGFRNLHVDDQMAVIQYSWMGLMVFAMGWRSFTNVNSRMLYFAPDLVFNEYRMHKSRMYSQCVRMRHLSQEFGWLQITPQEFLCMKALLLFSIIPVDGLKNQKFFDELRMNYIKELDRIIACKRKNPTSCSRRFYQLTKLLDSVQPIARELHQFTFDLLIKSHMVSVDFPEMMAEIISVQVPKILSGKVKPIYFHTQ

SMILES: CCc1cc(SCc2sc(-c3ccc(C(F)(F)F)cc3)nc2CN2CCN(c3ccc(OC)cc3)CC2)ccc1OCC(=O)O
- AC50 [1]: 34.5 µM (active)

SMILES: O=C(O)c1cc(N=Nc2ccc(S(=O)(=O)Nc3ccccn3)cc2)ccc1O
- outcome [2]: inactive

SMILES: O=C(OC[C@H]1O[C@@H](OC(=O)c2cc(O)c(O)c(OC(=O)c3cc(O)c(O)c(O)c3)c2)[C@H](OC(=O)c2cc(O)c(O)c(OC(=O)c3cc(O)c(O)c(O)c3)c2)[C@@H](OC(=O)c2cc(O)c(O)c(OC(=O)c3cc(O)c(O)c(O)c3)c2)[C@@H]1OC(=O)c1cc(O)c(O)c(OC(=O)c2cc(O)c(O)c(O)c2)c1)c1cc(O)c(O)c(OC(=O)c2cc(O)c(O)c(O)c2)c1
- AC50 [3]: 26.3 µM (active)
- outcome [1]: inactive

SMILES: CC1(C)C(=O)N(Br)C(=O)N1Br
- outcome [3]: inactive
- outcome [2]: inactive
- outcome [4]: inactive

SMILES: CCCCC(CC)COC(=O)c1ccc(C(=O)OCC(CC)CCCC)cc1 (stereo unspecified)
- outcome [2]: inactive
- AC50 [1]: 80 µM (active)
- outcome [5]: inactive
- outcome [4]: inactive
